Sampled rows, rich in hits. Any-hit rate of the full collection: about 8.7%.
JMJD2A Tudor = inhibitors of human JMJD2A Tudor domain. AlphaScreen JMJD2A-Tudor / H3K4me3 peptide binding. O75164. 4.4% of 390,000 active. Potency, µM (titrated, usually from 114 µM), for inactives: at the highest dose activity change, negative = inhibition, usual class: inhibitors; note: % is set by controls: 0 for no effect and ±100 for the full control effect; nearly all actives have a fitted effect of over 50% in size
Target sequence (O75164 whole entry, looked up, the tested form may be a part): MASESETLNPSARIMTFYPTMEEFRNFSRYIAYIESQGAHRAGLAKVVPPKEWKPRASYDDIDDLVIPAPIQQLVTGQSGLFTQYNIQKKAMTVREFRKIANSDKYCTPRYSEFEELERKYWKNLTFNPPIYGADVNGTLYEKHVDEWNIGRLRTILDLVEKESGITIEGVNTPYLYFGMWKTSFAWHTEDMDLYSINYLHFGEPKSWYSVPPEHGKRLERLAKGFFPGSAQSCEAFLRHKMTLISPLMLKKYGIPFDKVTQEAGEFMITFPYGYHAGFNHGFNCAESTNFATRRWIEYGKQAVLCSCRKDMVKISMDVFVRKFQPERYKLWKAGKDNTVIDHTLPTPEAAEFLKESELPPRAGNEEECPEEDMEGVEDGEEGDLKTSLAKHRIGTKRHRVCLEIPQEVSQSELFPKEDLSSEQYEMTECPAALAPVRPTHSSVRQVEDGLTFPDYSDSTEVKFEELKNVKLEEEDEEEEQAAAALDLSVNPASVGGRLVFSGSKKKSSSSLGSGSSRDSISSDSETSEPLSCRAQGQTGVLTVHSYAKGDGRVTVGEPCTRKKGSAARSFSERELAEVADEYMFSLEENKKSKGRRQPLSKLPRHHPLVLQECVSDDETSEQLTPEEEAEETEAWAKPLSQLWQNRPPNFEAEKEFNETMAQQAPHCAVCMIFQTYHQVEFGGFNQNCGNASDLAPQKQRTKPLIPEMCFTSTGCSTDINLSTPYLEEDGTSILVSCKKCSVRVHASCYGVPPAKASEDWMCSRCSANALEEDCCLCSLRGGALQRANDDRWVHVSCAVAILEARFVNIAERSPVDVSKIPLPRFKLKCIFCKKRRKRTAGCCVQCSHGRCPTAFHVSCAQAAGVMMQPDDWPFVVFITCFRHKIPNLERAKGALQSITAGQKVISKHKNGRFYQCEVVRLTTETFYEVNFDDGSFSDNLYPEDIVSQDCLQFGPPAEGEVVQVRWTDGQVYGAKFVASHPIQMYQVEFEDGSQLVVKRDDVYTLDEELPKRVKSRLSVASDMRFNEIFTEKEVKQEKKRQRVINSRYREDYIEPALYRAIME
BAZ2B block = blocks human BAZ2B; AID 504333; Potency, µM (titrated, usually from 114 µM), for the others: at the highest dose activity change, negative = inhibition, most hits filed as inhibitors; AlphaScreen BAZ2B-H3K14Ac peptide displacement; 4.4% of 360,000 active; note: % is set by controls: 0 for no effect and ±100 for the full control effect; nearly all actives have a fitted effect of over 60% in size
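AlphaScreen luminescence quantifies BAZ2B engagement of H3K14Ac peptide; the protein and biotinylated peptide are both at 50 nM final, buffer PBS pH 7.4 with 0.01% Tween-20, all steps at room temperature.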
G9a inh = inhibitors of human histone lysine methyltransferase G9a; Q96KQ7; Potency, µM (series often up to 102 µM), for inactives: at the top dose activity, negative = inhibition, hits mostly inhibitors; G9a H3K9 monomethylation, AlphaScreen, 2 h; 8.8% of 350,000 active; note: % is set by controls: 0 for no effect and ±100 for the full control effect; nearly all actives have a fitted effect of over 75% in size
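Enzyme 20 nM + cpd, 15 min RT; add b-H3K9 pep 500 nM / SAM 20 uM; 2 h RT; anti-H3K9me1 Ab 0.5 ug/mL + SA donor / anti-rabbit acceptor beads 20 ug/mL each, 10 min; AlphaScreen read.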
ALOX12 inh = blocks human arachidonate 12S-lipoxygenase | 1.1% of 580,000 active | Potency, µM (top dose mostly 108 µM), inactives show at the top dose activity change, negative = inhibition, usual class: inhibitors | P18054 | purified 12hLO, xylenol orange hydroperoxide absorbance; note: % is set by controls: 0 for no effect and ±100 for the full control effect
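Purified human 12hLO at 150 nM in 25 mM Hepes, 0.01% Triton X-100, pH 7.0, preincubated 15 min at room temperature with compound. Reaction started with 40 uM arachidonic acid, 30 min at room temperature. Hydroperoxide measured by Fe-xylenol orange, 573/405 nm absorbance ratio.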
Sfp inh = inhibitors of Bacillus subtilis Sfp phosphopantetheinyl transferase | 3.5% of 310,000 active | AID 1490 | Biochemical Sfp PPTase activity, qHTS | Potency, µM, without a hit: largest response in the series, negative = inhibition, most hits filed as inhibitors;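 note: the enzyme is Sfp with the accession as filed and its product quenches rhodamine fluorescence; 0% = enzyme reaction without inhibitor and -100% = no enzyme wells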
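Fluorescence-quenching assay: 15 nM Sfp-PPTase preincubated 15 min at room temperature with compound, then 5 uM rhodamine-CoA and 12.5 uM BHQ-2-labelled YbbR peptide added. Fluorescence (ex 525/em 598 nm) read at start and after 30 min; difference gives rate.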
HP1b binding inh = blocks HP1-beta chromodomain binding to methylated histone tails; 0.56% of 390,000 active; AID 540317; AlphaScreen HP1-beta / biotin-H3K9me3 peptide binding; Potency, µM (highest dose often 114 µM), inactives show at the top dose activity change, negative = inhibition, hits mostly inhibitors; note: nearly all actives have a fitted effect of over 70% in size
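Compound inhibition of the preformed complex between 50 nM HP1-beta and 50 nM biotinylated H3K9me3 peptide was read by AlphaScreen. Buffer was PBS pH 7.4 with 0.01% Tween-20. Incubations ran 30 min at room temperature, with 10 ug/mL donor/acceptor beads.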
An asterisk follows results filed as active; ? = inconclusive; . = no result given; [ ] = remark or other dose. Calls come from the whole dose curve; as a rule, active = well fitted curve in the direction sought with a large enough effect; inconclusive = small, poorly fitted or top-dose-only effect, or another doubt; inactive = no such curve, though single readings can be large; an effect the other way counts as inactive or inconclusive. Potency is the fitted concentration of half-maximal effect.

SMILES | JMJD2A Tudor | BAZ2B block | G9a inh | ALOX12 inh | Sfp inh | HP1b binding inh
O=C(CCN1C(=O)/C(=C/c2cccs2)SC1=S)Nc1ccccn1 | -31% | ? | 3.2µM* | -16% | 11% | 9%
Cc1nnc(NC(=O)CSc2nnc(-c3ccoc3C)n2CC(C)C)s1 | 50µM* | 63% | 26%[12.7 µM] | 38% | ? | -6%
CCCCOc1ccc(NC(=O)Nc2nnc(C)s2)cc1 | -8% | -22% | 79µM* | 0% | 13% | 52%
Cc1ccc(-c2c[n+](CC(=O)c3ccc(Br)cc3)c3n2CCCCC3)cc1 | -30% | ? | 45µM* | 1% | ? | 22%
COc1ccc(N2CCN(C(=O)c3cc4c(s3)CCCCC4)CC2)cc1 | 50µM* | 13µM* | ? | -5% | . | ?
S=c1[nH]cc(-c2ccccc2)n1-c1ccccc1Cl | 50µM* | -38% | ? | ? | ? | -1%
CC1CCC(NC(=O)C2CCN(S(=O)(=O)c3ccc4nc5c(c(C(=O)O)c4c3)CC(C)CC5)CC2)CC1 (centres undefined) | -6% | -16% | 50µM* | -18% | 15% | 17%
Oc1cccc(Nc2nc(NCC3CCCO3)c3ccccc3n2)c1 (centres undefined) | -30%[57.1 µM] | -39% | -34%[12.7 µM] | . | ? | -16%
CCN(CC)CCCN1C(=O)C(=O)/C(=C(/O)c2ccc3c(c2)OCCO3)C1c1ccco1 (centres undefined) | -10% | -24% | 50µM* | ? | 3% | 21%
N#Cc1c(NC(=O)c2cccc(S(=O)(=O)Nc3ccc(C(=O)O)cc3)c2)sc2c1CCCC2 | -36% | 56µM* | 50µM* | ? | 2% | -6%
c1cc(-c2ncon2)cc(N2CCc3nc[nH]c3C2)n1 | . | . | . | -12% | . | .
CCCCN(C(=O)C1CC(=O)N(Cc2ccc(C)cc2)C1)c1c(N)n(CCCC)c(=O)[nH]c1=O (centres undefined) | -15% | -5% | -2%[0.501 µM] | -27% | . | 0%
COC(=O)/C=C1\N/C(=N\c2nc(C)cc(C)n2)N(c2ccccc2)C1=O | -16% | -18% | 4% | ? | -20% | 0%
CCN(CC)c1ccc(NC(=O)CC2Oc3ccccc3NC2=O)c(C)c1 (centres undefined) | -11% | 10% | 10µM* | -26% | ? | 33%
N#CC1=C(N)NC(SCC(=O)c2ccc(Cl)cc2)=C(C#N)C12CCCC2 | -31% | 14% | ? | ? | 50µM* | -3%
Cc1ccc(CNC(=O)c2cc(-c3ccc(C)o3)nc3ccccc23)cc1 | . | . | . | 3.2µM* | . | .
CCOC(=O)c1cc2c(N)c(C(=O)c3cc(C#N)c(SC)nc3C)sc2nc1C | -10% | 7% | 45µM* | -4% | 40µM* | 20%
Cc1cc(Cl)ccc1S(=O)(=O)N1C[C@@H](C(N)=O)[C@H](C2CCN(C)CC2)C1 | . | . | . | -30% | . | .
CCn1c(SCC(=O)NCCc2ccccc2)nnc1-c1ccco1 | 7% | -3% | 40µM* | 2% | ? | 31%
CCc1ccc(OCCCCCn2ccnc2)cc1 | 2.5µM* | 50µM* | 10µM* | 1.3µM* | -24% | 56µM*
C#CCOc1ccc(C(=O)N[C@@H]2CN(C3CCN(C)CC3)CCC[C@H]2O)cc1 | . | . | . | 21%[176 µM] | . | .
COc1cccc(/C=C2\Oc3cc(OS(=O)(=O)c4ccccc4)ccc3C2=O)c1OC | . | . | . | -25% | . | .
CCN1CCN(C(=O)C(=O)c2cn(CC(=O)N3CCCC3)c3ccccc23)CC1 | -15% | -5% | -5% | 3% | 6% | 24%
Cc1ccc(CNC2(Cc3cc(-c4ccccn4)on3)COC2)o1 | . | . | . | -10%[176 µM] | . | .
CCCCC(=O)NCc1ccc2c(c1)cc(C)n2C | -23% | -6% | 8%[59 µM] | 0% | -10% | 8%
SMILES | JMJD2A Tudor | BAZ2B block | G9a inh | ALOX12 inh | Sfp inh | HP1b binding inh
CCc1cccc(NC(=O)Cn2c(=O)cc(C(=O)NC)c3ccccc32)c1 | . | . | . | -3% | . | .
CN(C)CCNC(=O)c1ccc(Sc2ccc(Br)cc2)c([N+](=O)[O-])c1 | ? | -22% | 35µM* | ? | -6% | -14%
COC(=O)c1ccc(C(=O)N(C)Cc2cccnc2)s1 | . | . | . | 5% | . | .
CC(C)C(=O)/C(C#N)=C\c1ccc(OCc2cccc(F)c2)cc1 | . | . | . | -33% | . | .
CCc1ccc(OCCn2ccnc2)cc1 | 28µM* | ? | 22µM* | ? | -7% | ?
N#Cc1ccc(CN2CCN(C(=O)c3cn(Cc4ccccc4)nc3-c3cccnc3)CC2)cc1 | -15% | 1% | ? | -21% | . | 27%
O=S(=O)(Nc1ccc(Cl)cc1NS(=O)(=O)c1ccccc1)c1ccccc1 | -26% | . | . | ? | . | 0%[57 µM]
CC(C)=CCc1c(O)ccc2c1OC(c1ccc(O)c(O)c1)CC2=O (centres undefined) | ? | ? | 0%[12.7 µM] | 28µM* | 2% | -16%
C/C(=N\NC(=O)C1CC1c1ccc(C(C)(C)C)cc1)c1ccc(F)cc1 (centres undefined) | . | . | . | 12% | . | .
O=C(Nc1nnc(-c2ccc(Cl)cc2)o1)C1=COCCO1 | ? | 50µM* | 48%[59 µM] | -17% | 17% | 28%
COc1ccccc1/C=C/C=N/N1CCN(Cc2ccccc2)CC1 | -17% | 32µM* | 11µM* | -10% | -18% | 14%
CC1(C)CC(=O)C(C=NCCN2CCN(C3CC(=O)N(c4cccc(Br)c4)C3=O)CC2)=C(O)C1 (centres undefined) | -19% | -15% | 71µM* | 3% | 14% | 32%
